Compounds with a hit are over-represented: about 12% of the library has one in this group of screens.
Shiga toxin inh: inhibitors of Shiga toxin in Vero cells. Vero cells, Shiga toxin protein synthesis inhibition reporter. inhibition, % at 38.7 µM. 290,000 compounds, 9.2% hits. AID 2315; in the data active means inhibition mostly above about 28%, no sharp cut-off; inactive means mostly below about 43%; further: 0% is about no effect
Marburg entry inh: Marburg virus entry inhibition | Marburg virus pseudotyped entry inhibition, cell reporter | Potency, µM (highest dose often 37.8 µM), without a hit: top-dose activity change, negative = inhibition, usual class: inhibitors | 300,000 compounds, 1.8% hits | AID 540276; calls by dose curve; tested in HEK293 cells; further: potency means the concentration at half of the fitted maximal effect; on the % scale 0 is the no-effect control and ±100 the full control effect
Lassa entry inh: inhibitors of Lassa virus binding or cell entry. Potency, µM (top dose mostly 37.9 µM), inactives show top-dose activity change, negative = inhibition, actives largely listed as inhibitors. Lassa virus pseudotype entry inhibition, cell reporter. 300,000 compounds, 1.2% hits; calls by dose curve; tested in HEK293 cells; further: potency means the concentration at half of the fitted maximal effect; on the % scale 0 is the no-effect control and ±100 the full control effect; nearly all actives have a fitted effect of over 50% in size
Cycloheximide cs: counter-screen hit for Shiga toxin inhibitors, cycloheximide. cell reporter, cycloheximide protein synthesis inhibition counterscreen. max response, %. 300,000 compounds, 12% hits. AID 2314; in the data active means max response mostly above about 13%, no sharp cut-off; inactive means mostly below about 14%; further: read at 38.3 µM for the half of the compounds with a filed dose; 0% is about no effect
* marks the source's active call; other numbers are inactive results; [ ] = another dose, or the depositor's remark.

Screening COc1cccc(/C=C/C(=O)Nc2ccc3nc4n(c(=O)c3c2)CCCC4)c1OC returned Shiga toxin inh 42* and Cycloheximide cs 23.
`Cc1ccc(-n2ncc(C#N)c2N)cc1` gave Shiga toxin inh 9 and Cycloheximide cs -2.
Screening O=C(CSc1n[nH]c(-c2ccncc2)n1)Nc1ccc(Cl)c(Cl)c1 returned Shiga toxin inh 24, Marburg entry inh inconclusive, Lassa entry inh -17%[46.1 µM] and Cycloheximide cs -5.
CN1CCCC1CCNc1ccc2c(=O)c3ccccc3oc2c1 (stereo not given) was read as Shiga toxin inh 33 and Cycloheximide cs 41*.
For Cc1sc(NC(=S)NC(=O)c2ccc(C(C)(C)C)cc2)c(C#N)c1C the results were Shiga toxin inh 32, Marburg entry inh 8.2µM*, Lassa entry inh inconclusive and Cycloheximide cs 14.
`Cc1nc2cc(NC(=O)Nc3cccc4ccccc34)ccc2n1C` gave Shiga toxin inh 83, Marburg entry inh inconclusive, Lassa entry inh 0% and Cycloheximide cs 28.
Screening CC(C)CC(=O)Nc1nnc(CCc2ccccc2)s1 returned Shiga toxin inh 3 and Cycloheximide cs 10.
Screening CC1=CC(=O)Nc2ccccc2S1 returned Marburg entry inh 5% and Lassa entry inh inconclusive.
For CCCOc1ccc(/C=N/Nc2cc(N3CCOCC3)ncn2)c(O)c1 the results were Shiga toxin inh -3 and Cycloheximide cs -1.
Screening O=C(N/N=C/c1cccnc1)c1cccc(NC(=O)c2ccc(Cl)cc2)c1 returned Shiga toxin inh 20, Marburg entry inh inconclusive, Lassa entry inh -12%[46.1 µM] and Cycloheximide cs 3.
`Cc1cccc(NC(=O)c2cc3ccccc3oc2=O)c1` gave Cycloheximide cs 41*.
`Cc1ccc(C(=O)c2cc3ccccc3o2)cc1` gave Shiga toxin inh 93*, Marburg entry inh -18%, Lassa entry inh inconclusive and Cycloheximide cs 55*.
`COc1cc(CN(CCN(C)C)Cc2ccccc2)ccc1OCc1ccccc1` gave Shiga toxin inh -5, Marburg entry inh inconclusive, Lassa entry inh inconclusive and Cycloheximide cs -3.
`O=C(CCCOc1ccc(Cl)cc1Cl)NCCc1ccccn1` gave Shiga toxin inh 39*, Marburg entry inh 13%[46.1 µM], Lassa entry inh -24% and Cycloheximide cs 31*.
CC(C)OC(=O)CC12CN(C)CC(CC(=O)OC(C)C)(CN(C)C1)C2=O was read as Shiga toxin inh 40, Marburg entry inh inconclusive, Lassa entry inh 4% and Cycloheximide cs 35*.
Screening Nc1nc(Cl)cc(-c2ccccc2)n1 returned Shiga toxin inh -3, Marburg entry inh inconclusive, Lassa entry inh -3% and Cycloheximide cs 1.
N#CC1=C(N)NC(=S)C(C(N)=O)C1c1ccc([N+](=O)[O-])cc1 (stereo not given) was read as Shiga toxin inh -8, Marburg entry inh 1%[46.1 µM], Lassa entry inh -15% and Cycloheximide cs -6.
For CC(=O)c1cccc(Nc2nc(-c3cccnc3)cs2)c1 the results were Shiga toxin inh 58*, Marburg entry inh inconclusive, Lassa entry inh inconclusive and Cycloheximide cs 51*.
Screening C=CCN(C)CCCCCCOc1ccc(C(=O)c2ccc(Br)cc2)c(F)c1 returned Shiga toxin inh -9 and Cycloheximide cs 12.
Screening O=C(/C=C/c1ccc(-c2ccccc2[N+](=O)[O-])o1)c1ccccc1 returned Shiga toxin inh 96*, Marburg entry inh inconclusive, Lassa entry inh 8% and Cycloheximide cs 51*.
`CCc1ccc(C(=O)COC(=O)c2cc([N+](=O)[O-])ccc2N2CCOCC2)cc1` gave Marburg entry inh 3.2µM* and Lassa entry inh inconclusive.
`Cc1nc(Cl)sc1C(=O)Nc1ccc(F)cc1` gave Marburg entry inh 12%[46.1 µM] and Lassa entry inh -4%[46.1 µM].
`N[C@H](CCC(=O)NCC(=O)O)C(=O)O` gave Shiga toxin inh -3 and Cycloheximide cs -5.
For COc1cccc(-c2nnc3sc(-c4ccccc4)nn23)c1 the results were Shiga toxin inh 23, Marburg entry inh 18%, Lassa entry inh -8% and Cycloheximide cs -4.
COc1ccccc1-n1cnc2sc(-c3ccccc3)cc2c1=O was read as Shiga toxin inh 71, Marburg entry inh inconclusive, Lassa entry inh 22% and Cycloheximide cs 25.
CC(=O)c1ccc(NC(=S)N2CCCC(CO)C2)cc1 (stereo not given) was read as Shiga toxin inh 51*, Marburg entry inh -15%, Lassa entry inh 4% and Cycloheximide cs 38*.
`CCC1=NN(C(=O)c2ccc(Cl)cc2)C(O)(c2ccc(C)cc2)C1` (stereo not given) gave Shiga toxin inh 45*, Marburg entry inh -8%[46.1 µM], Lassa entry inh -14%[46.1 µM] and Cycloheximide cs 18*.
`CCOC(=O)CCN1C(=O)[C@H]2[C@H]3[C@H](O)[C@H](O)C/C(=N\OCC(C)C)[C@@H]3CC[C@H]2C1=O` gave Marburg entry inh -11%[14.2 µM].
Screening O=C(Nc1ccc2c(c1)OCCO2)c1ccc2ccccc2n1 returned Shiga toxin inh 45*, Marburg entry inh inconclusive, Lassa entry inh inconclusive and Cycloheximide cs 39*.
`Cc1c(C(=O)N2CCN(S(=O)(=O)c3ccccc3)CC2)oc2ccccc12` gave Marburg entry inh inconclusive and Lassa entry inh 3%.
For COCCNC(=O)c1cc(-c2cccs2)on1 the results were Shiga toxin inh 101* and Cycloheximide cs 34*.
`Cc1ccc2[nH]c(=O)c(CN(Cc3ccco3)S(=O)(=O)c3c(C)ccc4nsnc34)cc2c1` gave Shiga toxin inh 25, Marburg entry inh inconclusive, Lassa entry inh inconclusive and Cycloheximide cs 8.
Screening O=C(Nc1sc2c(c1C(=O)O)CCCC2)c1cccc(Cl)c1 returned Shiga toxin inh 98* and Cycloheximide cs 50*.
`O=[N+]([O-])c1ccc(N/N=C/c2cccnc2)cc1` gave Shiga toxin inh 41*, Marburg entry inh -1%, Lassa entry inh -5% and Cycloheximide cs 33*.
For O=C(N/N=C/c1ccc(OCc2ccc(F)cc2)cc1)c1ccccc1 the results were Shiga toxin inh -9 and Cycloheximide cs -6.
`O=S(=O)(Nc1cccc(-c2ccc(N3CCCCC3)nn2)c1)c1ccc(F)cc1F` gave Lassa entry inh 2%[46.1 µM].
COc1cccc(-c2nnc(-c3ccccc3NC(=O)c3ccc(F)cc3F)o2)c1 was read as Marburg entry inh 2%[46.1 µM] and Lassa entry inh -9%[46.1 µM].
`O=C(Cn1cc(C(=O)C2CC2)c2ccccc21)NCc1ccccc1` gave Shiga toxin inh 53*, Marburg entry inh 22%, Lassa entry inh 24% and Cycloheximide cs 34*.
c1ccc2c(c1)ncn2CCCCOc1ccc2c(c1)CCC2 was read as Shiga toxin inh 37, Marburg entry inh -19%, Lassa entry inh 8% and Cycloheximide cs 18*.
Screening CCSc1ncnc2c1sc1nc3c(cc12)COC(C)(C)C3 returned Shiga toxin inh 29, Marburg entry inh inconclusive, Lassa entry inh inconclusive and Cycloheximide cs 19*.

Compound activity from PubChem.
